Screening data (PubChem)
RGS12 GoLoco inh = qHTS Assay for Inhibitors of RGS12 GoLoco Motif Activity (Red Fluorophore). Gai1:RGS12 GoLoco peptide FP, rhodamine, 10 min. Potency, µM (doses to about 61.6 µM), for the others: at the highest dose activity, negative = inhibition, usual class: inhibitors. actives 0.44% (n = 230,000). AID 880, 2007; active means well fitted inhibition curve with a large enough effect, not every such curve was filed as active; inactive means no such curve, though single readings can be large or run the other way; further: on the % scale 0 is the no-effect control and ±100 the full control effect; nearly all actives have a fitted effect of over 30% in size
ERG-DNA inh = qHTS for Small Molecule Inhibitors of the ERG Ets/DNA interaction; Transcriptional regulator ERG (Homo sapiens), P11308; fluorescence polarization, His-ERG Ets domain / labelled DNA; Potency, µM (titrated, usually from 76.9 µM), inactives show at the highest dose FP activity, negative = inhibition, usual class: inhibitors; actives 0.028% (n = 370,000); AID 624246, 2012; active means well fitted inhibition curve with a large enough effect in the polarisation, with a control signal flat; inconclusive means small, poorly fitted or top-dose-only effect, or effect the other way, or a change in a side signal; inactive means no such curve, though single readings can be large or run the other way; the % refers to the polarisation;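 further: polarization taken with two DNA probes labelled with fluorescein and Texas red; % of control where 0% means no effect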
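His-tagged ERG Ets domain (1 uM in the protein solution; 300mM KCl, 50mM Tris-HCl, 1mM EDTA, 1mM DTT, pH 7.5) received compound, then a probe mix of 5 nM fluorescein-DNA and 100nM Texas-615-DNA. Fluorescence polarization was read for both dyes.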
TR SRC2 fluor cs = Total Fluorescence Counterscreen for Inhibitors of the Interaction of Thyroid Hormone Receptor and Steroid Receptor Coregulator 2; Potency, µM (top dose mostly 106 µM), without a hit: at the top dose fluorescence change, negative = quenching; actives 0.29% (n = 280,000); TRb/SRC2 Texas Red total fluorescence interference; active means well fitted curve in either direction with a large enough effect; inconclusive means small, poorly fitted or top-dose-only effect; further: on the % scale 0 is the no-effect control and ±100 the full control effect
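Flags fluorescent or light-absorbing compounds by total fluorescence, S + 2P, at 555 nm excitation and 632 nm emission. Mixture: 20 nM Texas Red SRC2 peptide, 0.6 uM human TRb LBD, 1 uM T3, 5% DMSO; compound exposure 5 h at ambient temperature.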
TRb-SRC2 inh = qHTS for Inhibitors of the Interaction of Thyroid Hormone Receptor and Steroid Receptor Coregulator 2; TRbeta-SRC2 peptide binding, fluorescence polarization; receptor liganded with 1 µM T3; Potency, µM (titrated, usually from 106 µM), without a hit: at the top dose activity change, negative = inhibition, most hits filed as inhibitors; actives 0.065% (n = 280,000); AID 1469, 2008; active means well fitted inhibition curve with a large enough effect; inconclusive means small, poorly fitted or top-dose-only effect, or effect the other way;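 further: plate controls were bound peptide for no effect and peptide without receptor for full effect; nearly all actives have a fitted effect of over 50% in size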
Target sequence (P10828 whole entry, looked up): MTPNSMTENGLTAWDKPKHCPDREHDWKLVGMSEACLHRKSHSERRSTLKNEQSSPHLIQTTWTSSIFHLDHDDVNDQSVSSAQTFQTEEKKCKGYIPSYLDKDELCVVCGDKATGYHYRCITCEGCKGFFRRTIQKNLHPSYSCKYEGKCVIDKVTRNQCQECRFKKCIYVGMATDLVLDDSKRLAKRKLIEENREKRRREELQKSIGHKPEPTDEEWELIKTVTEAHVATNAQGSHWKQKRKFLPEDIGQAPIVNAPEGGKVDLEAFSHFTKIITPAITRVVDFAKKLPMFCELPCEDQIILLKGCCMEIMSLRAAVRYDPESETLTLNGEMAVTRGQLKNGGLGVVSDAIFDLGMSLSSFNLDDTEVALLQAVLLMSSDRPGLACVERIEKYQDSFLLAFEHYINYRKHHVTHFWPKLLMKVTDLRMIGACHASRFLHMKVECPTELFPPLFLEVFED
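TRb LBD 0.6 uM + Texas Red SRC2 peptide 20 nM, 1 uM T3, Tris buffer w/ 5% DMSO; compound pinned, 5 h RT; FP read ex 555/em 632; normalized to unbound and bound controls.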
Numbers without * were called inactive; ! = repeats disagree; [ ] = remark or other dose. The entries come from a sample that favours hits as a whole. Potency means the concentration at half of the fitted maximal effect.

Results for CCOCCOCCOCC ?
TR SRC2 fluor cs: 1%[201 µM]; TRb-SRC2 inh: 4%[201 µM]

Results for COc1ccc(-n2cccc2/C=C2/NC(=O)N(c3cccc(Cl)c3)C2=O)cc1 ?
RGS12 GoLoco inh: 3.5µM*; ERG-DNA inh: -4%; TR SRC2 fluor cs: 1%; TRb-SRC2 inh: 0%

How did CCN(c1ccccc1)S(=O)(=O)c1ccc(NC(=O)c2nc(S(C)(=O)=O)ncc2Cl)cc1 do in these assays?
ERG-DNA inh: -1%; TR SRC2 fluor cs: 1.8µM*[quencher]; TRb-SRC2 inh: -9%

How did CSC1=NC2C(N1)N(C)C(=O)N2C (centres undefined) do in these assays?
RGS12 GoLoco inh: 16µM*; ERG-DNA inh: 4%; TR SRC2 fluor cs: 0%; TRb-SRC2 inh: -9%

Results for COc1cc(/C=C(\C#N)c2nc3ccccc3[nH]2)cc(Cl)c1OCc1ccccc1Cl ?
ERG-DNA inh: -1%; TR SRC2 fluor cs: 2%; TRb-SRC2 inh: -10%

What do the screens show for `O=C(O)C(Cc1ccccc1)Cc1ccccc1`?
RGS12 GoLoco inh: 4%[14.2 µM]

What do the screens show for `COc1ccccc1NC(=O)CC(C)=O`?
TR SRC2 fluor cs: -3%[201 µM]; TRb-SRC2 inh: -1%[201 µM]

How did O=C(O)c1cccc(-n2cccc2C=C2C(=O)c3ccccc3C2=O)c1 do in these assays?
RGS12 GoLoco inh: 20%; ERG-DNA inh: 6%; TR SRC2 fluor cs: -10%; TRb-SRC2 inh: 6%

Results for Cc1cc(=O)c2c(O)c3c(O)cc(O)c4c5c(O)cc(O)c6c(O)c7c(=O)cc(C)c8c1c2c(c34)c(c65)c78 ?
RGS12 GoLoco inh: 4.5µM*; TR SRC2 fluor cs: 14µM*[fluorescent]; TRb-SRC2 inh: 13µM*

What do the screens show for `CCOC(=O)c1c(S(=O)(=O)NCC(=O)N2CCN(c3cccc(Cl)c3)CC2)c(C)n(C)c1C`?
ERG-DNA inh: -2%; TR SRC2 fluor cs: 0.35µM*[quencher]; TRb-SRC2 inh: -23%

Results for NC(=O)c1ccc(-n2nnnc2SCC(=O)c2ccc(O)c(O)c2)cc1 ?
RGS12 GoLoco inh: 13%; ERG-DNA inh: -4%; TR SRC2 fluor cs: 50µM*[quencher]; TRb-SRC2 inh: inconclusive

How did C=CC(=O)OCCOc1ccccc1 do in these assays?
TR SRC2 fluor cs: 3%[201 µM]; TRb-SRC2 inh: inconclusive

What do the screens show for `C=C(C)C(=O)OC[C@@H]1CCC[N@+]2(C)CCCCC12` (some centres undefined)?
RGS12 GoLoco inh: -13%; TR SRC2 fluor cs: -2%; TRb-SRC2 inh: 9%

Results for CC1=C(/C=C/C(C)=C/C=C/C(C)=C\C(=O)O)C(C)(C)CCC1 ?
RGS12 GoLoco inh: 7%; ERG-DNA inh: 3%; TR SRC2 fluor cs: 28µM*![fluorescent]; TRb-SRC2 inh: 22µM*!

How did COc1ccc(OC)c2c1C(=O)C(Cl)=C(Cl)C2=O do in these assays?
RGS12 GoLoco inh: 0.45µM*; ERG-DNA inh: -1%; TR SRC2 fluor cs: -2%; TRb-SRC2 inh: 4%

Results for CCOC(=O)c1c(NC(=O)/C=C/c2ccc(OCC)cc2)sc(C(C)=O)c1C ?
ERG-DNA inh: -3%; TR SRC2 fluor cs: -1%; TRb-SRC2 inh: 3%

Results for O=C1c2ccccc2C(=O)c2c(NC3CCCCC3)ccc(Nc3ccc(S(=O)(=O)O)cc3)c21 ?
RGS12 GoLoco inh: 3.5µM*

How did CC(=O)Nc1nc(CC(C)C)cc(-c2ccco2)c1C#N do in these assays?
RGS12 GoLoco inh: 2.8µM*; ERG-DNA inh: -11%; TR SRC2 fluor cs: -2%; TRb-SRC2 inh: -9%

How did O=S(c1ccc(Cl)cc1)c1cc(Cl)c(Cl)cc1Cl (centres undefined) do in these assays?
TR SRC2 fluor cs: 2%[201 µM]; TRb-SRC2 inh: -2%[201 µM]

What do the screens show for `Cc1cc(/C=C/c2ccc3cc(N(C)C)ccc3[n+]2C)c(C)n1-c1ccccc1`?
RGS12 GoLoco inh: -11%; TR SRC2 fluor cs: 40µM*[fluorescent]; TRb-SRC2 inh: inconclusive

Results for Cc1ccc(C)c(N2CCN(c3ncnc4c3nc3n4CCCCC3)CC2)c1 ?
ERG-DNA inh: 10%; TR SRC2 fluor cs: 4%; TRb-SRC2 inh: 11%

What do the screens show for `Cc1nnc(Nc2ccccc2)n(N)c1=O`?
RGS12 GoLoco inh: 3%; ERG-DNA inh: -10%; TR SRC2 fluor cs: -1%; TRb-SRC2 inh: 5%

How did COc1ccc(C2=Nn3c(nnc3-c3cc(OC)ccc3OC)SC2)c(OC)c1 do in these assays?
TR SRC2 fluor cs: -1%; TRb-SRC2 inh: -8%

Results for O=C1C(O)=C(O)C(=O)C(O)=C1O ?
RGS12 GoLoco inh: 25µM*; TR SRC2 fluor cs: 1%; TRb-SRC2 inh: 3%
